Records with an inconclusive call do not appear. The source made the active and inactive calls. Unless noted, calls come from the whole dose curve; as a rule, active = well fitted curve in the direction sought with a large enough effect in the repeat runs; inconclusive = weak or mixed curves; inactive = no such curve, though single readings can be large; an effect the other way counts as inactive or inconclusive.
Legend:
[1] = tested on: thyroid hormone receptor (rat, GH3 cells); assay: qHTS assay to identify small molecule agonists of the thyroid receptor (TR) signaling pathway (AID 743066; calls by dose curve)
[2] = biological target: Estrogen receptor (Homo sapiens) (UniProt P03372); assay: qHTS assay to identify small molecule antagonists of the estrogen receptor alpha (ER-alpha) signaling pathway (AID 743069; active = well fitted curve in the direction sought with a large enough effect in the signal ratio in the repeat runs, not every such curve was filed as active; the % refers to the signal ratio)
Outline: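 Reporter cells (ER-alpha-bla, HEK293 background) are conditioned overnight in stripped-serum medium (2% charcoal-stripped FBS). Compound and 17beta-estradiol exposure runs 18 hr at 37C, 5% CO2.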

[3] = qHTS assay to identify small molecule antagonists of the estrogen receptor alpha (ER-alpha) signaling pathway - cell viability counter screen (AID 743074; calls by dose curve;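 note: HEK293 cells carrying ER-alpha-UAS-bla reporter stimulated with 17beta-estradiol; nearly all actives have a fitted effect of over 45% in size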)
[4] = biological target: Estrogen receptor (Homo sapiens) (UniProt P03372); assay: qHTS assay to identify small molecule agonists of the estrogen receptor alpha (ER-alpha) signaling pathway (AID 743075; calls by dose curve;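 note: HEK293 GripTite cells with ER-alpha and UAS-driven beta-lactamase reporter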)
[5] = biological target: Estrogen receptor (Homo sapiens) (UniProt P03372); assay: qHTS assay to identify small molecule agonists of the estrogen receptor alpha (ER-alpha) signaling pathway using the BG1 cell line (AID 743079); note: nearly all actives have a fitted effect of over 20% in size; note: potency is the fitted concentration of half-maximal effect
[6] = qHTS assay to identify small molecule antagonists of the estrogen receptor alpha (ER-alpha) signaling pathway using the BG1 cell line (AID 743080; calls by dose curve; note: series mostly up to about 70 µM; nearly all actives have a fitted effect of over 25% in size)
Outline: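 Antagonist mode: compounds in DMSO were pinned onto BG1-Luc-4E2 cells alongside 17beta-estradiol agonist, incubated 21.5 h, and ERE-driven luciferase measured with ONE-Glo. Cytotoxicity was multiplexed using CellTiter-Fluor fluorescence.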

[7] = qHTS assay to identify small molecule antagonists of the estrogen receptor alpha (ER-alpha) signaling pathway using the BG1 cell line - cell viability counter screen (AID 743081);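 note: compound given together with 17beta-estradiol as the ER stimulus; series mostly up to about 70 µM; nearly all actives have a fitted effect of over 45% in size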
Aromatase (Homo sapiens) = Aromatase (Homo sapiens) (UniProt P11511); assay: qHTS assay to identify aromatase inhibitors (AID 743083); note: series mostly up to about 70 µM; nearly all actives have a fitted effect of over 55% in size
[8] = qHTS assay to identify aromatase inhibitors - cell viability counter screen (AID 743084);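 note: cells stimulated with testosterone during compound exposure; nearly all actives have a fitted effect of over 55% in size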
[9] = biological target: Aryl hydrocarbon receptor (Homo sapiens) (UniProt P35869); assay: qHTS assay to identify small molecule that activate the aryl hydrocarbon receptor (AhR) signaling pathway (AID 743085); note: nearly all actives have a fitted effect of over 15% in size; note: potency is the fitted concentration of half-maximal effect;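 for activation: HG2L7.5c1 human HepG2 liver cells with stably integrated DRE-driven firefly reporter; series mostly up to about 70 µM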
Outline: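 AhR agonist activity is inferred from enhanced light output of a DRE-controlled firefly luciferase reporter in HepG2 cells, measured with ONE-Glo following 24 h treatment at 37C.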

[10] = biological target: Peroxisome proliferator-activated receptor gamma (Homo sapiens) (UniProt P37231); assay: qHTS assay to identify small molecule agonists of the peroxisome proliferator-activated receptor gamma (PPARg) signaling pathway (AID 743094; active = well fitted activation curve with a large enough effect in the signal ratio in the repeat runs, not every such curve was filed as active; the % refers to the signal ratio)
Outline: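 Quantitative HTS agonist mode: stable HEK293H line with UAS-beta-lactamase reporter under PPARg control, 17 h compound exposure at 37C, fluorescence after 1 h FRET substrate loading at room temperature.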

[11] = biological target: Peroxisome proliferator-activated receptor gamma (Homo sapiens) (UniProt P37231); assay: qHTS assay to identify small molecule antagonists of the peroxisome proliferator-activated receptor gamma (PPARg) signaling pathway (AID 743191; calls by dose curve; note: series mostly up to about 63 µM; nearly all actives have a fitted effect of over 30% in size)
Outline: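 GeneBLAzer PPARg UAS-bla HEK293H cells, 5 h post-plating, exposed to compounds 17 h at 37C. LiveBLAzer B/G FRET substrate added for 1 h at room temperature; beta-lactamase reporter read by fluorescence intensity.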

[12] = qHTS assay to identify small molecule antagonists of the peroxisome proliferator-activated receptor gamma (PPARg) signaling pathway - cell viability counter screen (AID 743194); note: nearly all actives have a fitted effect of over 55% in size
Outline: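 Cytotoxicity counter screen in PPARg-bla HEK293H cells, same wells as reporter assay. Compounds plus 50 nM rosiglitazone (final) for 17 h at 37 C, then viability read by CellTiter-Glo luminescence.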

[13] = qHTS assay for small molecule agonists of the antioxidant response element (ARE) signaling pathway (AID 743202; active = well fitted activation curve with a large enough effect in the signal ratio in the repeat runs, not every such curve was filed as active; the % refers to the signal ratio; note: potency is the fitted concentration of half-maximal effect)
Outline: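 Agonist mode reporter screen: HepG2 cells with ARE-controlled beta-lactamase are incubated with test compounds for 16 h at 37 C, and beta-lactamase activity is measured as fluorescence of cleaved B/G FRET substrate.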

[14] = qHTS assay for small molecule agonists of the antioxidant response element (ARE) signaling pathway - cell viability counter screen (AID 743203; calls by dose curve; note: nearly all actives have a fitted effect of over 55% in size)
Outline: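 Seeded at 2,000 cells/well, ARE-bla HepG2 cells were incubated 5 hrs before compound addition. After 16 hrs of treatment at 37C with 5% CO2, CellTiter-Glo reagent was added and luminescence read 30 min later.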

[15] = qHTS assay for small molecule activators of the heat shock response signaling pathway - cell viability counter screen (AID 743209); note: nearly all actives have a fitted effect of over 50% in size
Outline: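 First, HSE-bla HeLa cells were seeded at 1500 cells/well and kept overnight at 37 C. Next, compounds were pinned in and incubated 5 h. After the FRET substrate step, CellTiter-Glo was added and luminescence read 30 min later.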

[16] = qHTS assay for small molecule activators of the heat shock response signaling pathway (AID 743210; active = well fitted activation curve with a large enough effect in the signal ratio in the repeat runs, with a control signal flat, not every such curve was filed as active; the % refers to the signal ratio;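 note: HeLa cells with beta-lactamase reporter driven by heat shock elements; series mostly up to about 63 µM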)
Outline: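 Quantitative high-throughput format using an engineered HeLa line in which heat shock response elements drive beta-lactamase; after 5 h with compound, cells received a B/G FRET substrate and fluorescence was read.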

[17] = qHTS assay to identify small molecule agonists of the peroxisome proliferator-activated receptor delta (PPARd) signaling pathway - cell viability counter screen (AID 743211); note: nearly all actives have a fitted effect of over 55% in size
Outline: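 qHTS cell viability: PPARd-bla HEK293H; 17 h cpd, 37C; CellTiter-Glo, luminescence at 30 min RT.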

[18] = biological target: Peroxisome proliferator-activated receptor delta (Homo sapiens) (UniProt Q03181); assay: qHTS assay to identify small molecule agonists of the peroxisome proliferator-activated receptor delta (PPARd) signaling pathway (AID 743212; calls by dose curve)
Outline: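 Quantitative high-throughput agonist screen in a HEK293H beta-lactamase reporter line under UAS control. Compounds in DMSO, at 37 C. Fluorescence read after 2 h with FRET substrate at room temperature.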

[19] = qHTS assay to identify small molecule that activate the aryl hydrocarbon receptor (AhR) signaling pathway - cell viability counter screen (AID 743086);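 note: HepG2 liver cells carrying the AhR DRE luciferase reporter; series mostly up to about 70 µM; nearly all actives have a fitted effect of over 45% in size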
Outline: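 HepG2-AhR-luc (HG2L7.5c1) cells, 4000/well, treated 24 h at 37 C with compound; viability measured as CellTiter-Fluor fluorescence after 30 min in the same wells as the luciferase read.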

Measured: Potency

Aromatase (Homo sapiens), sequence (P11511 whole entry, looked up): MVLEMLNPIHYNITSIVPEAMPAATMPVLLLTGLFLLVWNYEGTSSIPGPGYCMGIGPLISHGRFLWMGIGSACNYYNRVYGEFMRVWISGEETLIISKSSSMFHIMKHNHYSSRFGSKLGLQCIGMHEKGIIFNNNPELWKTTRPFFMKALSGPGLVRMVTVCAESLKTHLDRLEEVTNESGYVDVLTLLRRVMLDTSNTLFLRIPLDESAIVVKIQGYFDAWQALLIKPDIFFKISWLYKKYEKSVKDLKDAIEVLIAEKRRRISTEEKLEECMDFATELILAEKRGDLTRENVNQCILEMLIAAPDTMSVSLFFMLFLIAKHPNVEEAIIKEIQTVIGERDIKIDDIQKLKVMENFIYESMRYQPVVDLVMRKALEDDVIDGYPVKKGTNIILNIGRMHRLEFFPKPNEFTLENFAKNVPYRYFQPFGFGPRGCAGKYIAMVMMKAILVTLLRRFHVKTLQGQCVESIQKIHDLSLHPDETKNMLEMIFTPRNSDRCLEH
Estrogen receptor (Homo sapiens), sequence (P03372 whole entry, looked up): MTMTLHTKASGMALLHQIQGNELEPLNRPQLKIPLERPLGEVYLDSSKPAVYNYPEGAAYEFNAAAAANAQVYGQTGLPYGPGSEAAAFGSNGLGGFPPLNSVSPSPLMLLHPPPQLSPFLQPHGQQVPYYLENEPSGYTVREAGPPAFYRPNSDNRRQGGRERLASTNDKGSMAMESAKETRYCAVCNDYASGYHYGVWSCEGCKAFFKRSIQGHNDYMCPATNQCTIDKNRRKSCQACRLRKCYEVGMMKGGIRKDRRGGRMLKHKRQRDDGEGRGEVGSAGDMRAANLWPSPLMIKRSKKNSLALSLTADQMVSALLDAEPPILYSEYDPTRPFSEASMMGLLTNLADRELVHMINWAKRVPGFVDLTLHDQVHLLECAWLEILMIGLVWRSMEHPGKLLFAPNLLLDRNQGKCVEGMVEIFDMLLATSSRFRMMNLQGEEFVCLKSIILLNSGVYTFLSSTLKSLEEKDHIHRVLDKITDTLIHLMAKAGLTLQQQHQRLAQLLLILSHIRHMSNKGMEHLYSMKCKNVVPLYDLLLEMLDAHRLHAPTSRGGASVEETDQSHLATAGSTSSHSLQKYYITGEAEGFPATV
Aryl hydrocarbon receptor (Homo sapiens), sequence (P35869 whole entry, looked up): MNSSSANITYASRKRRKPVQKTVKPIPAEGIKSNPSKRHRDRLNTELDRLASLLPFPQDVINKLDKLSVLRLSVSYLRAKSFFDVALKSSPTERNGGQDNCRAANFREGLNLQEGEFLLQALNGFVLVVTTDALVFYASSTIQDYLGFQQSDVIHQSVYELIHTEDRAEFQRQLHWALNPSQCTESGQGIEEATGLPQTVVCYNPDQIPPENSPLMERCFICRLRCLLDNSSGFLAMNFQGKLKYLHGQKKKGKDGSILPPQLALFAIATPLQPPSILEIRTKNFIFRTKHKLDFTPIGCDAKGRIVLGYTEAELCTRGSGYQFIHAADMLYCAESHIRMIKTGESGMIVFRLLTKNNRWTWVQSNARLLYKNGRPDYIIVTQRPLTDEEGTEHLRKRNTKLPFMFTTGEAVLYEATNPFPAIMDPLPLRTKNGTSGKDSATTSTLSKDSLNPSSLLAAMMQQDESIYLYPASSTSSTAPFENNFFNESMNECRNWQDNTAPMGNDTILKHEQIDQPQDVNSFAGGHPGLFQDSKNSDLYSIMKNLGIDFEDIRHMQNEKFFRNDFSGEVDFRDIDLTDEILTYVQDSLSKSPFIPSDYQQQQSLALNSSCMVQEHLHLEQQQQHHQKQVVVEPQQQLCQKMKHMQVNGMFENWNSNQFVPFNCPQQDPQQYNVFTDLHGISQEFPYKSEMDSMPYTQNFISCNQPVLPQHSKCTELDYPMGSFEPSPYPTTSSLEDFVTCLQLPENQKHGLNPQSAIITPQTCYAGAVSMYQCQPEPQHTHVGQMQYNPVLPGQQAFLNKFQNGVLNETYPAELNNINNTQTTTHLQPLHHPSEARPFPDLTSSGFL
Peroxisome proliferator-activated receptor delta (Homo sapiens), sequence (Q03181 whole entry, looked up): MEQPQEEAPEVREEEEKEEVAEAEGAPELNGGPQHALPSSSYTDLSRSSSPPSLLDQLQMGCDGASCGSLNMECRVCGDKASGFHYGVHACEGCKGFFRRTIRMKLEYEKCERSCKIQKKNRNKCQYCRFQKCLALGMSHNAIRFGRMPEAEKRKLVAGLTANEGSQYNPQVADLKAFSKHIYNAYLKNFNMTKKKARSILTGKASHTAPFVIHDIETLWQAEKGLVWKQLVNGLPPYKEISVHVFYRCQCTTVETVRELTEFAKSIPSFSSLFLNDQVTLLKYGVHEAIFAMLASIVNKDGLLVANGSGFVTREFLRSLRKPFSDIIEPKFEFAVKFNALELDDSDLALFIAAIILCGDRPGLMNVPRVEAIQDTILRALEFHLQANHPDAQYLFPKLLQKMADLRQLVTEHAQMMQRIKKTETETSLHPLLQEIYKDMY
Peroxisome proliferator-activated receptor gamma (Homo sapiens), sequence (P37231 whole entry, looked up): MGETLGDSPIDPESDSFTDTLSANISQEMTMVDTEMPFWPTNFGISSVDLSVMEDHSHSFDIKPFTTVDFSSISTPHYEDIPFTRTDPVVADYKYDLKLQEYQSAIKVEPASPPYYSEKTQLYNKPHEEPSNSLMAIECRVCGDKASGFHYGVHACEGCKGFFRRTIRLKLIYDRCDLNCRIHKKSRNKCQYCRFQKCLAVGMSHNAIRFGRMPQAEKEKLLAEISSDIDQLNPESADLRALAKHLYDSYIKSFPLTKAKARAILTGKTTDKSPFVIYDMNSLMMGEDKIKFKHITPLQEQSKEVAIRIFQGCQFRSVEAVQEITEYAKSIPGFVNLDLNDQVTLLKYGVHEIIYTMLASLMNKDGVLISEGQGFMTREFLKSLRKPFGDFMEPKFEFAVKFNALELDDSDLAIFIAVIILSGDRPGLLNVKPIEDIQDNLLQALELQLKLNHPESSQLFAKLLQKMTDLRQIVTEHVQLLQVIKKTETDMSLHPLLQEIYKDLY

CCCCCCCCCCCC(=O)OCC
not listed: [19]
inactive: all other assays above

O=C(Cl)c1cc(Cl)cc(Cl)c1
not listed: [8] | [11] | [13] | [19]
inactive: all other assays above

CC(C)C/C=C(\C=O)c1ccccc1
active: [5] 61.1 µM
not listed: [8] | [19]
inactive: all other assays above

CCc1cnc(C(=O)O)c(C(=O)O)c1
not listed: [8] | [19]
inactive: all other assays above

O=C(O)CCc1nc2ccccc2[nH]1
not listed: [10] | [11] | [17] | [19]
inactive: all other assays above

C=CCCC
not listed: [10] | [11] | [17] | [19]
inactive: all other assays above

CC(C)=CCC[C@H](C)CCO
not listed: [11] | [19]
inactive: all other assays above

CCC1=C(C)CN(C(=O)NCCc2ccc(S(=O)(=O)NC(=O)NC3CCC(C)CC3)cc2)C1=O (centres undefined)
not listed: [10] | [11] | [13]
inactive: all other assays above

CC(CCl)OC(C)CCl (centres undefined)
not listed: Aromatase (Homo sapiens) | [9]
inactive: all other assays above

CC(=O)Nc1cccc(N)c1
active: [9] 62 µM
not listed: [8] | [13]
inactive: all other assays above

OCC(O)c1ccccc1 (centres undefined)
not listed: [10] | [11]
inactive: all other assays above

CCC[Si](OC)(OC)OC
not listed: [10] | [11] | [12] | [17]
inactive: all other assays above

CCCCOC(=O)CC#N
not listed: [13] | [16] | [17] | [18] | [19]
inactive: all other assays above

COc1ccc(C(=O)Nc2ccccc2)cc1[N+](=O)[O-]
active: [5] 3.09 µM | [9] 30.9 µM
not listed: [6] | [10] | [11] | [13] | [17] | [18]
inactive: all other assays above

O=c1[nH][nH]c2ccccc12
active: [9] 62.3 µM
not listed: [10] | [11] | [19]
inactive: all other assays above

NC(=O)c1ccccc1
not listed: [10] | [18] | [19]
inactive: all other assays above

S=c1[nH][nH]c(=S)s1
not listed: [9] | [10] | [11] | [13] | [17]
inactive: all other assays above

CC1(C)C(=O)NC(=O)N1CO
not listed: [5] | [10]
inactive: all other assays above

Nc1ccc(-c2ccc(F)cc2)cc1
active: [5] 54.5 µM
not listed: [2] | [6] | [9] | [13]
inactive: all other assays above

C[C@@H](O)[C@H]1C(=O)N2C(C(=O)O)=C(S[C@@H]3CN[C@H](CNS(N)(=O)=O)C3)[C@H](C)[C@H]12
not listed: [5]
inactive: all other assays above

CCn1nc(Cc2ccccc2)cc1C1CCN(C[C@H]2C[C@H](N(C)[C@@H](C(=O)O)C(C)C)C[C@@H]2c2cccc(F)c2)CC1
not listed: [2] | [7] | [10] | [11] | [13] | [15] | [18] | [19]
inactive: all other assays above

CCCCOc1ccc(N)cc1
not listed: [5] | [6] | [11]
inactive: all other assays above

C=Cc1ccc(C=C)cc1
not listed: [3] | [12]
inactive: all other assays above

O=C(Cl)c1ccc(F)c(Cl)c1
not listed: [5] | [10] | [11]
inactive: all other assays above

CCc1ccc2c(c1)C(=O)c1ccccc1C2=O
active: [5] 27.3 µM | [9] 27.3 µM | [13] 34.4 µM
not listed: [2] | [6] | [11] | [18]
inactive: all other assays above

Cc1cc(N)n(-c2ccccc2)n1
not listed: [5] | [6] | [9]
inactive: all other assays above

Cc1cc(C)c(C)c(O)c1
not listed: [2] | [10] | [13]
inactive: all other assays above

C/C(=C\C(C)CC(C)CC(C)C)C1CC(=O)OC1=O (centres undefined)
not listed: [2] | [8] | [13] | [18]
inactive: all other assays above

Reference: PubChem BioAssay (Tox21)
